In PubChem BioAssay (EPA / NIEHS):
Records with an inconclusive call do not appear. Activity calls are given as the source filed them. The calls were made as follows: active = hit-call score of the fitted dose curve at least 0.9, where 1 is the maximum; inconclusive = response in the unintended direction; inactive = score below 0.9.

Each compound was assayed on alkyl and aryl transferase (GSTA2), GSTA2 (gene 2939) (assay: CLD_GSTA2_24hr: CellzDirect (CLD) Gene Expression Assay for alkyl and aryl transferase (GSTA2) at 24 hours (AID 2283693)).
Experimental: CLD_24hr is a cell-based, multiplexed-readout assay that uses hepatocyte, a human liver primary cell, with measurements taken at 24 hours after chemical dosing in a 96-well plate.CLD_GSTA2_24hr is one of 16 assay component(s) measured or calculated from the CLD_24hr assay. It is designed to make measurements of mRNA induction, a form of inducible reporter, as detected with chemiluminescence signals by Quantitative Nuclease Protection Assay (qNPA) technology.Data from the assay component CLD_GSTA2_24hr was analyzed at the endpoint, CLD_GSTA2_24hr, in the positive analysis fitting direction relative to DMSO as the negative control and baseline of activity. Using a type of inducible reporter, gain-of-signal activity can be used to understand changes in the reporter gene as they relate to the gene GSTA2. Furthermore, this assay endpoint can be referred to as a primary readout. To generalize the intended target to other relatable targets, this assay endpoint is annotated to the transferase intended target family, where subfamily is alkyl and aryl transferase.
Human hepatocyte cultures were treated daily for two consecutive days with fresh dosing solutions containing appropriate concentrations of the 320 ToxCast chemicals (chemical identities were blinded to CellzDirect and other ToxCast collaborators), vehicle control (0.2% DMSO), and positive control inducers as summarized in Table 1. Due to the large number of treatment groups and chemicals examined, the ToxCast chemicals were divided into two groups (spanning two independent cultures of hepatocytes from separate donor preparations (Hu778: ToxCast plates 1 and 2; Hu776: ToxCast plates 3 and 4). Each preparation of human hepatocyte cultures was treated with respective vehicle control, medium only control, set of six positive controls/reference chemicals for the five hepatic receptor pathways, and a subset of eight of the ToxCast chemicals (indoxacarb, pyrithiobac-sodium, norflurazon, cyhalofop-butyl, methomyl, thiram, acetochlor, and propiconazole). These replicate data, coupled with internal replicates designed within the blinded ToxCast chemical library, provided additional data to evaluate interindividual differences between hepatocyte preparations and their potential impact on chemical profiles.Cell morphology and integrity were evaluated using phase-contrast microscopy as an indicator of hepatocyte cell health (Tyson & Green, 1987). Cultures for each treatment group (i.e., media, vehicle [0.2% DMSO], positive control inducers [multiple concentrations], and the ToxCast chemicals [multiple concentrations]) were observed and cell morphology was assessed relative to vehicle control cultures at each harvest time point (0, 6, 24, or 48 h). […] Images were evaluated at the conclusion of the study to assess changes in cell integrity and account for the effects of chemical exposure on uncharacteristic changes in concentration-dependent gene expression profiles. The results from these determinations of apparent cytotoxicity were annotated (yes/no) alongside the corresponding qNPA data for reference.At the conclusion of each treatment period, hepatocyte cultures (96-well) were washed with 1 volume of HBSS, lysed by addition of 25 ul ArrayPlate lysis buffer (HTG, Tucson, AZ), and 70 ul/well of Denaturation Oil, denatured by incubation at 95C for 10 min, and frozen at approximately -70C until analysis by nuclease protection assay (qNPA) (Roberts et al., 2007). For qNPA analysis, cell lysates were thawed at 50C for approximately 30 min, qNPA probes were added, and samples were incubated at 95C for 10 min to begin the detection process by denaturing the target RNA, dissociating the duplexes and secondary structure hybridization. At the conclusion of the hybridization period, S1 nuclease reagent was added to each sample to digest all nonprotected nucleotides at 50C for 60-90 min. […]
In the case of `CCc1cccc(CC)c1N(COC)C(=O)CCl`, the outcome is reported as “inactive”.
`CCOC(=O)CC(SP(=O)(OC)OC)C(=O)OCC` (stereo not given) was tested, and the outcome was “inactive”.
In the case of `CCc1cnc(C2=NC(C)(C(C)C)C(=O)N2)c(C(=O)O)c1` (stereo not given), the outcome is reported as “inactive”.
`CCOP(=S)(OCC)Oc1ccc2c(C)c(Cl)c(=O)oc2c1` was tested, and the outcome was “inactive”.
`CCCCOC(=O)[C@@H](C)Oc1ccc(Oc2ccc(C#N)cc2F)cc1` was tested, and the outcome was “inactive”.
With `COP(=O)(OC)SCn1c(=O)oc2cc(Cl)cnc21` the outcome was “inactive”.
In the case of `Nc1c(Cl)cc([N+](=O)[O-])cc1Cl`, the outcome is reported as “inactive”.
In the case of `CCCOCC(=Nc1ccc(Cl)cc1C(F)(F)F)n1ccnc1`, the outcome is reported as “inactive”.
With `FC(F)C(F)(F)OCC(Cn1cncn1)c1ccc(Cl)cc1Cl` (stereo not given) the outcome was “inactive”.
With `CCOP(=O)(NC(C)C)Oc1ccc(SC)c(C)c1` (stereo not given) the outcome was “inactive”.
`CCC(CC)Nc1c([N+](=O)[O-])cc(C)c(C)c1[N+](=O)[O-]` was tested, and the outcome was “inactive”.
With `CN(C)[C@@H]1C(=O)C(C(N)=O)=C(O)[C@@]2(O)C(=O)C3=C(O)c4c(O)cccc4[C@@](C)(O)[C@H]3[C@H](O)[C@@H]12` the outcome was “inactive”.
For `N#CSCSC#N`, the outcome was “inactive”.
With `CCCSP(=O)(OCC)SCCC` the outcome was “inactive”.
`CCOP(=O)(OCC)Oc1cc(C)nc(C(C)C)n1` was tested, and the outcome was “inactive”.
`CC(C1CC1)C(O)(Cn1cncn1)c1ccc(Cl)cc1` (stereo not given) was tested, and the outcome was “inactive”.
`CCOP(=S)(OCC)SCCSCC` was tested, and the outcome was “inactive”.
For `COP(=O)(OC)C(O)C(Cl)(Cl)Cl` (stereo not given), the outcome was “inactive”.
In the case of `COc1cc(OC)nc(Sc2cccc(Cl)c2C(=O)O)n1`, the outcome is reported as “inactive”.
With `COc1ccc(C(=CC(=O)N2CCOCC2)c2ccc(Cl)cc2)cc1OC` the outcome was “inactive”.
For `C=C(C)[C@H]1Cc2c(ccc3c2O[C@@H]2COc4cc(OC)c(OC)cc4[C@@H]2C3=O)O1`, the outcome was “inactive”.
For `CCOP(=S)(Oc1cnc(C(C)(C)C)nc1)OC(C)C` (stereo not given), the outcome was “inactive”.
In the case of `CCOP(=S)(OCC)OC(Cl)C(Cl)(Cl)Cl` (stereo not given), the outcome is reported as “inactive”.
For `CC1=NNC(=O)N(/N=C/c2cccnc2)C1`, the outcome was “inactive”.
`CCNc1nc(Cl)nc(NC(C)(C)C#N)n1` was tested, and the outcome was “inactive”.
With `CNC(=O)Oc1cccc2c1OC(C)(C)O2` the outcome was “inactive”.
With `CSc1nc(NC(C)C)nc(NC(C)C)n1` the outcome was “inactive”.
With `C#CCC1=C(C)C(OC(=O)C2C(C=C(C)C)C2(C)C)CC1=O` (stereo not given) the outcome was “inactive”.
In the case of `CNC(=O)ON=C(C)SC`, the outcome is reported as “inactive”.
For `C[Si](Cn1cncn1)(c1ccc(F)cc1)c1ccc(F)cc1`, the outcome was “inactive”.
In the case of `CC(C)N(C(=O)SCC(Cl)=C(Cl)Cl)C(C)C`, the outcome is reported as “inactive”.
`CNC(=O)ON=C(SC)C(=O)N(C)C` was tested, and the outcome was “inactive”.
`CSc1nnc(C(C)(C)C)c(=O)n1N` was tested, and the outcome was “inactive”.
In the case of `CCCCN(CC)c1c([N+](=O)[O-])cc(C(F)(F)F)cc1[N+](=O)[O-]`, the outcome is reported as “inactive”.
In the case of `CSC1=N[C@@](C)(c2ccccc2)C(=O)N1Nc1ccccc1`, the outcome is reported as “inactive”.
For `CC(C)[C@H](C(=O)O[C@H](C#N)c1cccc(Oc2ccccc2)c1)c1ccc(Cl)cc1`, the outcome was “inactive”.
With `S=C1NCCN1` the outcome was “inactive”.
With `CCCOc1nn(C(=O)NS(=O)(=O)c2ccccc2C(=O)OC)c(=O)n1C` the outcome was “inactive”.
In the case of `CN(C)C(=O)Nc1cccc(C(F)(F)F)c1`, the outcome is reported as “inactive”.
In the case of `CCCCOC(=O)c1ccccc1C(=O)O`, the outcome is reported as “inactive”.
